Our source for the Inhibition values is ChEMBL document CHEMBL1157539, “Thousands of chemical starting points for antimalarial lead identification” (Nature, 2010).

In general, Inhibition refers to how much of the control response was suppressed. A high value points to strong suppression.

This assay relates to Plasmodium falciparum. The experiment in a line: GSK_TCMDC: Inhibition of Plasmodium falciparum Dd2 in whole red blood cells, using parasite LDH activity as an index of growth. Test compounds present at 2uM. In kind it is functional.
`Cc1occc1C(=O)Nc1nc(-c2ccccn2)nc2ccsc12` returned an Inhibition of 98%.

Molecule `COc1cc(C)nc2ccc(NC(=O)c3cc(C(F)(F)F)cc(C(F)(F)F)c3)cc12.Cl` displayed an Inhibition of 99%.

The molecule `CC(C)[C@H](NC(=O)NC1CCC(CCN2C3CCC2CC(OC(=O)C(CO)c2ccccc2)C3)CC1)C(O)(c1ccccc1)c1ccccc1` (stereo not given in full) registered an Inhibition of 4%.

`Cc1onc(-c2c(F)cccc2Cl)c1C(=O)Nc1ccccc1I` yielded an Inhibition of 52%.

For `CCc1ccc(NC(=O)c2cccc(CN3CCCN(CC4CCCCC4)CC3)c2)cc1.O=C(O)C(F)(F)F`, the Inhibition is 41%.

The molecule `COCCOc1cc(C)c(C2CCN(CCCCNC(=O)c3ccc(NC(=O)c4ccc(Cl)cc4)cc3)CC2)cc1C` showed an Inhibition of 30%.

`Cc1cccc2nc(-c3cccc(-c4cccc(NC(=O)NCc5cccc(F)c5)c4)c3)[nH]c12`: the Inhibition came to 32%.

`Cc1cccc(-c2nn(-c3ccccc3)cc2C(=O)Nc2nnc(C)o2)c1` registered an Inhibition of 63%.

Turning to `CCN1CCCC1CN(Cc1ccc(-c2ccc(C(F)(F)F)cc2)cc1)C(=O)Cn1c(CCc2cccc(F)c2F)nc(=O)c2ccccc21.O=C(O)C(O)C(O)C(=O)O` (stereo not given), the Inhibition was 51%.

In the case of `COc1ccc(CC(=O)NC(CCN2CCC3(CCc4ccccc43)CC2)c2ccc(Cl)c(Cl)c2)cc1` (stereo not given), the Inhibition was 75%.

`CN1CCN(c2ccc3nccc(CCN4CCC(NCc5ccc6c(n5)NC(=O)CO6)CC4)c3n2)CC1.Cl` came in with an Inhibition of 3%.

The molecule `CC(C)C[C@H](NC(=O)c1ccc(OCCN2CCOCC2)cc1)C(=O)N[C@H](/C=N/N(C)C(=O)c1ccccc1)CCc1ccccc1` gave an Inhibition of 72%.

The molecule `COc1ccc(-c2nc(-c3ccc([N+](=O)[O-])cc3)no2)cc1OC` gave an Inhibition of 0%.

In the case of `N=C(NCc1ccccc1)Nc1nc(-c2ccc(OCCCn3ccnc3)cc2)cs1`, the Inhibition came out at 55%.

With `Nc1ccc(-c2nc3cc(C4=N[C@H]5CCCC[C@H]5N4)ccc3o2)cc1[N+](=O)[O-]`, the Inhibition came out at 33%.

Regarding `O=C(Nc1cccc(-c2ccc(-c3nc4ccccc4[nH]3)cc2)c1)c1cnn2cccnc12`, the Inhibition came out at 1%.

Regarding `Cc1cc(O)c(CN(C)Cc2ccc3c(c2)OCCO3)cc1C(C)C`, the Inhibition stood at 47%.

Turning to `N#Cc1cccc(CN2CCCN(Cc3ccc(C(=O)Nc4ccc(Cl)cc4)cc3)CC2)c1.O=C(O)C(F)(F)F`, the Inhibition worked out at 21%.

Molecule `COc1ccccc1C1CCN(C2CCC(NC(=O)/C=C/c3ccc(C(F)(F)F)cc3)CC2)CC1` (stereo not given) returned an Inhibition of 7%.

In turn, `CCCOc1ccccc1-c1nc2[nH]c3c(c2c(=O)[nH]1)CCN(C)C3` yielded an Inhibition of 70%.

Take `Cc1noc(C)c1-c1ccc2c(Nc3ccccc3C(C)(C)C)c(C(=O)NCc3cccc4ccccc34)cnc2c1.Cl`: the Inhibition is reported as 64%.

The molecule `O=C(Nc1cccc(CN2CCCN(Cc3cccc(O)c3)CC2)c1)c1ccc(-c2ccccc2)cc1.O=C(O)C(F)(F)F` showed an Inhibition of 66%.

In turn, `CN1CCN(CCCN(Cc2cccc(-c3ccc(CNCc4ccc5c(c4)OCO5)cc3)c2)C(=O)Nc2ccccc2)CC1.O=C(O)C(F)(F)F` had an Inhibition of 69%.

On to `O=C(Nc1ccnc(N2CC3CC2CN3Cc2cccc(O)c2)c1)c1ccc(F)cc1.O=C(O)C(F)(F)F` (stereo not given), for which the Inhibition is recorded as 0%.

Molecule `Cc1cc(=NN=Cc2ccccc2F)c2cccc(C)c2[nH]1` gave an Inhibition of 14%.

`O=C(Nc1cccc(-c2cccc(-c3ccc(F)cc3)n2)c1)c1ccc([N+](=O)[O-])o1` registered an Inhibition of 42%.

For `COc1cc(-c2nc3c4ccccc4c4ccccc4c3[nH]2)cc(OC)c1OC`, the Inhibition came to 10%.

In turn, `Cc1cc(F)ccc1[C@H]1C[C@H](N2CCOCC2)CCN1C(=O)N(C)[C@@H](C)c1cc(C(F)(F)F)cc(C(F)(F)F)c1.Cl` gave an Inhibition of 99%.

Take `Nc1c(Cl)cc(C(O)CNCCCCCCOCCC=C2CCOCC2)cc1Cl` (stereo not given): the Inhibition is 9%.

In the case of `CCCCNCc1ccc(-c2nc(CN(Cc3ccc(Cl)c(Cl)c3)C(=O)CN(C)C)cs2)cc1.O=C(O)C(F)(F)F`, the Inhibition turned out to be 51%.

On to `CCN1CCN(c2ccc(NC(=O)c3cc4c(C)nn(-c5ccccc5)c4s3)cc2C)CC1`, for which the Inhibition was found to be 81%.

Regarding `FC(F)(F)c1cccc(C=NNc2nc3ccccc3[nH]2)c1`, the Inhibition turned out to be 99%.

For `O=S(=O)(Nc1cccc(CCN2CCC(N3CCCCC3)CC2)c1)c1ccc(-c2ccccc2)cc1`, the Inhibition came to 49%.

In turn, `Cc1cccc(C(=O)NC(NC(=S)Nc2cc(Cl)ccc2Cl)C(Cl)(Cl)Cl)c1` (stereo not given) had an Inhibition of 61%.

`O=C(/C=C/c1ccc(Cl)c(Cl)c1)NCCCCCN1CCCC(C(=O)Nc2ccc(F)c(Cl)c2)C1` (stereo not given) yielded an Inhibition of 2%.

`CN1CCCCC1CCc1cc(C(=O)Nc2ccc(-c3ccc(O)cc3)cc2)ccc1O` (stereo not given) showed an Inhibition of 11%.

On to `CC(C)COc1ccc(Cl)cc1Cc1nc(-c2nc3ccc(CN4CCCC4)cc3[nH]2)co1.Cl`, for which the Inhibition is 66%.

For the molecule `CCN(CCCN1CCCCC1)c1nccc(Nc2ccc(Cl)cc2)n1`, the Inhibition was found to be 63%.

On to `Cc1cccc2nc(-c3ccc(-c4ccc(CN5CCCC(O)C5)cc4)cc3)[nH]c12.O=C(O)C(F)(F)F` (stereo not given), for which the Inhibition is recorded as 54%.

Consider `CCCCCCN1CCC(NCc2ccc(OCCN3CCCC3)cc2)CC1.O=C(O)C(F)(F)F`, for which the Inhibition is on record as 93%.
